According to PubChem BioAssay (NCATS):
Where “and” joins values, the source holds several entries; their conditions need not be identical. Equal values may be shown once. Results filed as inconclusive are left out. Unmarked numbers belong to inactive results. Calls of active or inactive are those of the source. Unless noted, calls follow the shape of the dose curve; as a rule, active = well fitted curve in either direction with a large enough effect (not every such curve was filed as active); inconclusive = small, poorly fitted or top-dose-only effect, or another doubt; inactive = flat fitted curve, though single readings scatter.

Test: Cell Viability - BJ (AID 421; calls by dose curve;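 also: potency is read from the fitted curve at half-maximal effect; cells exposed to compound for 40 hours at 37 °C before readout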)
Conditions: BJ fibroblast viability, qHTS
Outline: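 Cytotoxicity as drop in intracellular ATP (CellTiter-Glo, 20 min RT) after 40 hr compound exposure of BJ fibroblasts at 37 °C. Titrations scaled between DMSO and 100 uM tamoxifen, Hill-fitted for AC50.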

SMILES | Potency
Oc1c(Cl)cc(Cl)cc1Sc1cc(Cl)cc(Cl)c1O | > 92 µM
CC(=O)O[C@]1(C(C)=O)CC[C@H]2[C@@H]3C[C@H](C)C4=CC(=O)CC[C@]4(C)[C@H]3CC[C@@]21C | > 92 µM
CC(C)(C)CC(C)(C)c1ccc(OCCOCC[N+](C)(C)Cc2ccccc2)cc1 | 52.9 µM (active)

Test: Cell Viability - HepG2 (AID 433; calls by dose curve;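 also: potency is read from the fitted curve at half-maximal effect; cells exposed to compound for 40 hours; potency for ATP loss meaning cytotoxicity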)
Conditions: qHTS
Outline: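 Cytotoxicity read as ATP loss (CellTiter-Glo luminescence) after 40 hr compound exposure of HepG2, 1500 cells/well, 37 °C. AC50 by Hill equation; 0% set by DMSO, 100% inhibition by 100 uM tamoxifen.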

SMILES | Potency
Oc1c(Cl)cc(Cl)cc1Sc1cc(Cl)cc(Cl)c1O | 27.9 µM (active)
CC(=O)O[C@]1(C(C)=O)CC[C@H]2[C@@H]3C[C@H](C)C4=CC(=O)CC[C@]4(C)[C@H]3CC[C@@]21C | > 92 µM
CC(C)(C)CC(C)(C)c1ccc(OCCOCC[N+](C)(C)Cc2ccccc2)cc1 | 57.8 µM (active)

Test: NFAT Signaling Pathway (AID 444);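 also: carbachol stimulus at about its EC50 of 1 µM final; % is scaled to controls: 0 for no effect and ±100 for the full control effect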
Conditions: Jurkat NFAT-bla M1, carbachol, beta-lactamase ratio, 5 h; at 17.2 µM (top of the series)
Outline: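 Jurkat cells with NFAT-driven β-lactamase reporter and co-expressed M1 receptor, stimulated with carbachol (final 1 uM, ~EC50), compound titration, 5 h at 37 °C. CCF4 loaded 1 h at RT; 460/530 nm ratio gave %activity and AC50.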

SMILES | activity change, negative = inhibition
C[C@]12CC[C@H]3[C@@H](CCC4=CC(=O)CC[C@@]43C)[C@@H]1CC[C@@H]2C(=O)CO | -13.6%
Oc1c(Cl)cc(Cl)cc1Sc1cc(Cl)cc(Cl)c1O | -126% (active)
CC(=O)OCC(=O)[C@@]1(O)[C@H](C)C[C@H]2[C@@H]3CCC4=CC(=O)C=C[C@]4(C)[C@@]3(F)[C@@H](O)C[C@@]21C | 29.8%
CCCC1O[C@@H]2C[C@H]3[C@@H]4CCC5=CC(=O)C=C[C@]5(C)[C@H]4[C@@H](O)C[C@]3(C)[C@]2(C(=O)CO)O1 (some centres undefined) | 23.6%
CCN1CCN(c2cc3c(cc2F)c(=O)c(C(=O)O)cn3C2CC2)CC1 | 3.59%
CCC(C(=O)OCCN(CC)CC)c1ccccc1 (centres undefined) | -83.4% (active)
O=C(OCCOCCO)c1ccccc1Nc1cccc(C(F)(F)F)c1 | -18%
CCC(NC(C)C)C(O)c1ccc(O)c(O)c1 (centres undefined) | 3%
CC(=O)OCC(=O)[C@@]1(OC(C)=O)[C@@H](C)C[C@H]2[C@@H]3C[C@H](F)C4=CC(=O)C=C[C@]4(C)[C@@]3(F)[C@@H](O)C[C@@]21C | 17.4%
CCN(CCCCOC(=O)c1ccc(OC)c(OC)c1)C(C)Cc1ccc(OC)cc1 (centres undefined) | -93.3% (active)
C[C@H]1C[C@H]2[C@@H]3CCC4=CC(=O)C=C[C@]4(C)[C@@]3(Cl)[C@@H](O)C[C@]2(C)[C@@]1(O)C(=O)CO | -6.95%
CC(=O)OCC(=O)[C@@]12OC(C)(C)O[C@@H]1C[C@H]1[C@@H]3C[C@H](F)C4=CC(=O)C=C[C@]4(C)[C@@]3(F)[C@@H](O)C[C@@]12C | 15.1%
CC1(C)O[C@@H]2C[C@H]3[C@@H]4C[C@H](F)C5=CC(=O)CC[C@]5(C)[C@H]4[C@@H](O)C[C@]3(C)[C@]2(C(=O)CO)O1 | 16.2%

Test: Stat Signaling Pathway (AID 446);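 also: ME-180 cervical cancer cells given 40 pM IL-6 alongside compound; SIE-controlled beta-lactamase reporter measured as 460/530 nm FRET emission ratio; % is scaled to controls: 0 for no effect and ±100 for the full control effect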
Conditions: ME-180 (cervical carcinoma) SIE beta-lactamase reporter, IL-6 stimulated, 5 h; at 17.2 µM (top of the series)
Outline: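 FRET read-out (405 nm excitation, 460/530 nm emission) of a beta-lactamase reporter under a STAT-inducible element in ME-180 cervical carcinoma cells. Cells with compound receive 40 pM IL-6 for 5 h. Values are normalised to AC90 stimulation and AC90 JAK-inhibitor controls.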

SMILES | activity, negative = inhibition
C[C@]12CC[C@H]3[C@@H](CCC4=CC(=O)CC[C@@]43C)[C@@H]1CC[C@@H]2C(=O)CO | 1.53%
Cc1ccnc(NS(=O)(=O)c2ccc(N)cc2)n1 | -12.6%
Oc1c(Cl)cc(Cl)cc1Sc1cc(Cl)cc(Cl)c1O | -99.1% (active)
CC(=O)OCC(=O)[C@@]1(O)[C@H](C)C[C@H]2[C@@H]3CCC4=CC(=O)C=C[C@]4(C)[C@@]3(F)[C@@H](O)C[C@@]21C | -9.24%
CC(=O)O[C@]1(C(C)=O)CC[C@H]2[C@@H]3C[C@H](C)C4=CC(=O)CC[C@]4(C)[C@H]3CC[C@@]21C | 11.1%
Cc1cccc(C)c1NC(=O)CN1CCN(CCCC(c2ccc(F)cc2)c2ccc(F)cc2)CC1 | -20%
CCCC1O[C@@H]2C[C@H]3[C@@H]4CCC5=CC(=O)C=C[C@]5(C)[C@H]4[C@@H](O)C[C@]3(C)[C@]2(C(=O)CO)O1 (some centres undefined) | -3.6%
CCN1CCN(c2cc3c(cc2F)c(=O)c(C(=O)O)cn3C2CC2)CC1 | 20.5%
CN(C)CCCOc1nn(Cc2ccccc2)c2ccccc12 | -8.78%
CC(=O)c1ccc2c(c1)N(CCCN1CCC(CCO)CC1)c1ccccc1S2 | 9.61%
CCC(C(=O)OCCN(CC)CC)c1ccccc1 (centres undefined) | 2.13%
O=C(OCCOCCO)c1ccccc1Nc1cccc(C(F)(F)F)c1 | -10.5%
C[C@@H](CN(C)C)CN1c2ccccc2Sc2ccccc21 | -7.27%
CC(C)(C)CC(C)(C)c1ccc(OCCOCC[N+](C)(C)Cc2ccccc2)cc1 | -2.12%
CCC(NC(C)C)C(O)c1ccc(O)c(O)c1 (centres undefined) | 1.25%
CCCC(=O)Nc1ccc(OCC(O)CNC(C)C)c(C(C)=O)c1 (centres undefined) | 7.52%
CCN(CC)C(=O)N1CCN(C)CC1 | 3.22%
CC(=O)OCC(=O)[C@@]1(OC(C)=O)[C@@H](C)C[C@H]2[C@@H]3C[C@H](F)C4=CC(=O)C=C[C@]4(C)[C@@]3(F)[C@@H](O)C[C@@]21C | 0.432%
Nc1nc2ncc(CNc3ccc(C(=O)N[C@@H](CCC(=O)O)C(=O)O)cc3)nc2c(=O)[nH]1 | 1.24%
CCN(CCCCOC(=O)c1ccc(OC)c(OC)c1)C(C)Cc1ccc(OC)cc1 (centres undefined) | 1.95%
NCCCC[C@H](N[C@@H](CCc1ccccc1)C(=O)O)C(=O)N1CCC[C@H]1C(=O)O | 4.58%
O=C(COc1ccc(Cl)cc1)N1CCN(Cc2ccc3c(c2)OCO3)CC1 | 1.26%
CN1CCN(C(c2ccccc2)c2ccccc2)CC1 | 3.06%
C[C@H]1C[C@H]2[C@@H]3CCC4=CC(=O)C=C[C@]4(C)[C@@]3(Cl)[C@@H](O)C[C@]2(C)[C@@]1(O)C(=O)CO | -1.29%
CC(=O)OCC(=O)[C@@]12OC(C)(C)O[C@@H]1C[C@H]1[C@@H]3C[C@H](F)C4=CC(=O)C=C[C@]4(C)[C@@]3(F)[C@@H](O)C[C@@]12C | -3.28%
CCn1cc(C(=O)O)c(=O)c2cnc(N3CCCC3)nc21 | 2.28%
CN1CCN(CCCN2c3ccccc3Sc3ccc(S(=O)(=O)N(C)C)cc32)CC1 | 5.77%
CC1(C)O[C@@H]2C[C@H]3[C@@H]4C[C@H](F)C5=CC(=O)CC[C@]5(C)[C@H]4[C@@H](O)C[C@]3(C)[C@]2(C(=O)CO)O1 | -6.53%
CCCCCCCCCCCCCCCC[N+](C)(C)CCN(Cc1ccc(OC)cc1)c1ncccn1 | 11.5%
CCCCOc1ccc(C(=O)CCN2CCCCC2)cc1 | -25% and -28.6%
